We go through 95 molecules from PubChem BioAssay AID2315 (National Center for Advancing Translational Sciences (NCATS), 2010).

Molecules are shown by their SMILES. Out of some 290,000 compounds screened, about 27,000 (9.3%) were called active. For the sample, actives were picked, then their nearest neighbours and some compounds at random. A number with no mark means an inactive call. Rule as the data show it: active = inhibition mostly above about 28% (no sharp cut-off); inactive = mostly below about 43%.

The nature of this assay: A qHTS for Small Molecule Inhibitors of Shiga Toxin. Also: 0% is about no effect. Conditions: Vero cells, Shiga toxin protein synthesis inhibition reporter; at 38.7 µM, stronger effect = higher value.
In the case of `O=C1C(=O)N(CCCN2CCOCC2)C(c2ccc([N+](=O)[O-])cc2)/C1=C(\O)c1ccc2c(c1)OCCO2` (stereo not given), the inhibition – broadly, the change of the read-out against control, counted positive when it falls – is 22.5%. On to `O=C(Cc1ccccc1)N/N=C/c1ccc(Cl)cc1Cl`, for which the inhibition is 6.24%. In the case of `CCOc1cc(/C=N/NC(=O)c2cc(-c3ccccc3)nc3ccccc23)ccc1O`, the inhibition is 46.8% (active). Then `O=C(NCc1ccccn1)C1CCN(S(=O)(=O)c2ccc(Br)cc2)CC1`, with -33.7%.

As to `CC(=O)OCC(NC(=O)C(Cc1ccccc1)NC(=O)OC(C)(C)C)C1OC(n2ccc(=O)[nH]c2=O)C(OC(C)=O)C1OC(C)=O` (stereo not given), the inhibition is 7.84%. For `Cc1nc2cc(NC(=O)Nc3cccc(F)c3)ccc2n1C`, the inhibition was 27.6% (active).

Turning to `CN1CCc2ccccc2C1Cc1ccccc1NC(=O)c1sc2ccccc2c1Cl` (stereo not given), the inhibition was -2.62%. In the case of `CC(/C=N/NC(=O)c1ccncc1)=C\c1ccco1`, the inhibition was 27%. Turning to `COc1ccc(N(CC(=O)NCC2CCCO2)C(=O)CCC(=O)Nc2nccs2)c(OC)c1` (stereo not given), the inhibition is 16.4%.

Consider `Cc1ccc(S(=O)(=O)N(C)CC(=O)NCCc2c[nH]c3ccccc23)cc1`, for which the inhibition was -2.21%. For the molecule `Cc1ccc(C(=O)COc2cccc(NC(=O)c3ccco3)c2)cc1`, the inhibition was 14.8%. Consider `Cc1ccc(-c2noc(CNC(=O)c3ccoc3C)n2)cc1`, for which the inhibition is -9.24%. As for `CSc1ccc(CNC(=O)c2ccc(NC(=O)C3=CSCCO3)cc2)cc1`, the inhibition is 16.6%. For `CCCc1ccc(-c2csc(NC(=O)Cc3cccs3)n2)cc1`, the inhibition was 13%. As to `CCc1ccc(NC(=O)C(C)OC(=O)/C=C/c2cccc([N+](=O)[O-])c2)cc1` (stereo not given), the inhibition is 15.5%. Then `CC(=O)CCC(=O)c1ccc2ccccc2c1`, with 52.7% (active); and `CCn1cc(C(=O)N[C@@H](C)C(=O)NCCO)c(=O)c2cc3c(cc21)OCO3`, with -6.09%. Then `O=C(CN1C(=O)COc2ccccc21)NCCN1CCc2ccccc2C1`, with 29.8%; and `CCO[C@@H]1OC(C(=O)NCc2nc3ccccc3[nH]2)=C[C@H](C2CCCCC2)[C@H]1CCCO`, with -8.66%; and `Cc1cc(C)cc(OCC(=O)Nc2cc(NC(=O)COc3cc(C)cc(C)c3)cc(C(=O)O)c2)c1`, with -3.47%. For the molecule `Cc1cccc(NC(=O)c2ccccc2NC(=O)C(C)(C)C)n1`, the inhibition was -16.5%. Regarding `COc1cccc(COc2ccc(N(C)S(=O)(=O)c3ccccc3)cc2)c1`, the inhibition was 26%. With `COC(=O)c1ccc(CSc2nncn2N)cc1`, the inhibition was 26.1%. On to `Cc1ccc(OCCCCc2c(C)n[nH]c2C)cc1`, for which the inhibition was 25.2%.

As for `CCCCOC(=O)Nc1nccs1`, the inhibition was 7.37% (active). As for `Cc1cccc(CS(=O)(=O)c2ncc(Cl)c(C(=O)Nc3ccc(F)cc3)n2)c1`, the inhibition was 53.3% (active). As for `Cc1ccc(-c2noc(CN3CCN(Cc4ccccc4)CC3)n2)cc1`, the inhibition is 41.3%. Turning to `CC(=O)NN1C(=O)c2ccccc2NC1c1ccccc1` (stereo not given), the inhibition was 4.01%. `COc1ccc(/C=C/C(=O)Nc2ccc3c(c2)OCCO3)cc1OC`: the inhibition is 35.4%. Take `CCOC(=O)/C(C#N)=C/c1ccc(N2CCN(Cc3ccccc3)CC2)cc1`: the inhibition is 32.9%. On to `Cc1ccccc1NC(=O)c1cc(S(=O)(=O)Nc2cccc(C(=O)O)c2)ccc1Cl`, for which the inhibition was 24.3%.

With `O=C(CP(=O)(c1ccccc1)c1ccccc1)N1CCOCC1`, the inhibition was -5.31%.

Take `COc1ccccc1-c1nc(SC)n[nH]1`: the inhibition is 50.6%.

Consider `O=C(Nc1ccc2oc(-c3ccccc3F)nc2c1)c1ccco1`, for which the inhibition is 85.3% (active).

For `Cc1cc(=O)oc2cc(OCC(=O)N3CCN(c4ccc(F)cc4)CC3)c(Cl)cc12`, the inhibition was -2.97%. Consider `COc1cc(S(=O)(=O)N2CCN=C2c2ccccc2)ccc1Cl`, for which the inhibition is -4.87%. Consider `CCOC(=O)c1ccc(NC(=O)c2ccc(NC(=O)C3CCCO3)cc2)cc1` (stereo not given), for which the inhibition is 21.1%. For `COc1cc(/C=N/NC(=O)c2cc(C)n(-c3ccc(F)cc3)c2C)cc(OC)c1O` the value was 43.1% (active); for `CC(=O)Nc1ccc(C(=O)OCC(=O)Nc2ccc([N+](=O)[O-])cc2C(F)(F)F)cc1`, 14.6%. With `O=C(Nc1cccnc1)c1cccc(S(=O)(=O)N2CCCC2)c1`, the inhibition was 23.2%. As to `Cn1c2ccc(F)cc2c2nnc(NN)nc21`, the inhibition was -15%. On to `CCSc1nnc(-c2cc3c(s2)-c2ccccc2CC3)o1`, for which the inhibition is 73.3% (active). Turning to `O=C(Nc1cccnc1)c1cc(Cl)ccc1Cl`, the inhibition is -11.4%. On to `CC(Sc1nnc(-c2ccccc2F)n1C1CC1)C(N)=O` (stereo not given), for which the inhibition was -9.07%. Consider `CC(C)Cn1c(N)c(C(=O)NCc2cccs2)c2nc3ccccc3nc21`, for which the inhibition was -13.1%. Take `CN(CC(=O)NCc1ccc(Cl)cc1)S(=O)(=O)c1cccs1`: the inhibition is 45.6%.

As to `CN(Cc1ccco1)S(=O)(=O)c1nnc(NC(=O)c2ccccc2)s1`, the inhibition is 38.9%. Regarding `CC(=O)NC(CC(=O)Nc1nccs1)c1ccccc1` (stereo not given), the inhibition was 14.1%. Then `CSc1ncccc1C(=O)NC1CCCCCC1`, with 27.5%.

Regarding `O=C(OCc1ccc([N+](=O)[O-])cc1)C1CC(=O)N(Cc2ccccc2Cl)C1` (stereo not given), the inhibition was -0.893%. `Cn1nnc(NC(=S)NC(=O)c2ccccc2)n1`: the inhibition was 64.6% (active). As for `Cc1cc(NC(=O)Nc2c[nH]c(=O)[nH]c2=O)ccc1Br`, the inhibition is -3.83%. Take `Cn1c(=O)c2c(nc(NCCNC(=O)c3ccco3)n2Cc2ccccc2F)n(C)c1=O`: the inhibition is -9.7%. On to `c1ccc(-c2cc(-c3nnc4sc(-c5ccccn5)nn34)[nH]n2)cc1`, for which the inhibition is 11.6%. In the case of `Cc1cc(C(F)F)n2nc(C(=O)Nc3ccc(S(=O)(=O)NC45CC6CC(CC(C6)C4)C5)cc3)nc2n1`, the inhibition is -15.3%. As for `COc1ccc(C(C)NC(=S)NC2CCCCC2)cc1OC` (stereo not given), the inhibition was -35.1%. Regarding `CC(C)NC(=O)C(=O)N/N=C/c1ccco1`, the inhibition is -4.96%. Turning to `O=C(/C=C/c1cccc([N+](=O)[O-])c1)N1CCN(Cc2ccccc2)CC1`, the inhibition is 12.7%.

With `CN1CCN(c2ccc(S(=O)(=O)N3CCCCC3)cc2NC(=O)Cc2ccccc2F)CC1`, the inhibition was -8%. Regarding `O=C(CSc1ncccn1)N1CCCC1`, the inhibition is 15.5%. In the case of `COc1ccccc1OC(C)C(=O)Nc1ccc(S(=O)(=O)Nc2nccs2)cc1` (stereo not given), the inhibition is -4.41%.

With `O=C(O)CCCN1C(=O)c2ccccc2Sc2ncccc21`, the inhibition was -5.85%. Turning to `CCc1ccc(NC(=O)Cn2nnc(C(=O)NCc3ccc(OC)cc3)c2N)cc1`, the inhibition is 6.32%. Regarding `O=C(Nc1cccc(Br)c1)c1ccc2snnc2c1`, the inhibition is 64% (active). For `COc1ccc(-n2nc(C(=O)NCC(=O)N3CCCCCC3)c3ccccc3c2=O)cc1Cl` the value was -9.59%; for `COc1cc(CNCc2ccc3c(c2)OCO3)c([N+](=O)[O-])cc1OC`, 16.9%; for `CCOCCc1nn2c(=O)cc(CSCC(=O)Nc3cccc(C)c3C)nc2s1`, -13.9%. In the case of `Cc1ccc(S(=O)(=O)Cc2cc(-c3ccc(Cl)cc3)no2)cc1`, the inhibition was 8.79%. With `Cn1cc([N+](=O)[O-])c(C(=O)Nc2ccc3c(c2)OCCO3)n1`, the inhibition was 53.6% (active). With `CC(C)(C)c1ccc(Oc2ccc(N)cc2)cc1`, the inhibition is -23.2%.

`COc1ccc(NC(=O)CN2C(=O)COc3ccc(S(=O)(=O)N4CCOCC4)cc32)cc1`: the inhibition is -3.8%. Regarding `O=c1c(-c2ccccc2Cl)c[nH]n1-c1ccccc1`, the inhibition is 9.18%. On to `O=C(CCC1CCN(C(=O)c2cccc(Cl)c2F)CC1)Nc1ccccc1`, for which the inhibition was -32%.

As for `COc1cc(NC(=O)NCC2CCN(Cc3ccc(C)cc3)CC2)cc(OC)c1OC`, the inhibition was 19.7%.

In the case of `CCOc1ccc(C(O)Cc2nc3ccccc3n2C)cc1` (stereo not given), the inhibition is 61.7% (active). Then `CN(C)CCN(C(=O)C1CCCCC1)c1nc2cc3c(cc2s1)OCO3`, with -7.68%; and `O=C(Nc1ccccc1)OCc1cc(-c2ccc(Cl)cc2)on1`, with -25%; and `COc1ccccc1N1CCN(S(=O)(=O)c2ccc(Cl)cc2)CC1`, with -2.2%.

On to `CN(C)c1ccc(NC(=O)CN2C3CCCC2CC(NC(=O)c2ccccc2)C3)cc1` (stereo not given), for which the inhibition was 27.2%. For `CC(=O)NS(=O)(=O)c1ccc(N/C(N)=N/c2nc(C)cc(C)n2)cc1` the value was 4.41%; for `COc1cc(C(=S)N2CCOCC2)ccc1O`, -13.2%. With `O=C(Nc1ccc([N+](=O)[O-])cc1)OCCc1ccccn1`, the inhibition was 44%. For `COc1cccc2[nH]c(C(=O)NCCc3ccccc3)cc12`, the inhibition was 67.7% (active).

Turning to `Cc1noc(C)c1-c1ccc2ncnc(NCc3ccc4[nH]ccc4c3)c2c1`, the inhibition is 70.1% (active). Consider `O=C(Nc1ccccc1)Nc1nc2ccccc2s1`, for which the inhibition is 106% (active).

With `N#Cc1c(NC(=O)CCCl)sc2c1CCCCC2`, the inhibition was 25%.

For the molecule `CC1CCC2CCCCC2N1C(=O)c1cc([N+](=O)[O-])cc([N+](=O)[O-])c1` (stereo not given), the inhibition is -16.8%.

In the case of `Cc1cc2c(cc1S(=O)(=O)NCc1ccc(Cl)cc1)OCC(=O)N2`, the inhibition is -2.9%. On to `COc1ccc(-c2nc3cc([N+](=O)[O-])ccc3o2)cc1OC`, for which the inhibition is 27.9%.

In the case of `CCC(=O)c1cc2c(cc1NC(=O)c1cccs1)OCCO2`, the inhibition is -21.9%. With `C=CCOC(=O)C1=C(C)NC(C)=C(C(=O)OCC=C)C1c1cccs1`, the inhibition is 86.3% (active). With `CN(C)S(=O)(=O)c1cccc(NC(=O)Cc2ccsc2)c1`, the inhibition is -2.02%.

In the case of `CC(C(=O)c1ccc(-c2ccccc2)cc1)[n+]1cccc(Br)c1` (stereo not given), the inhibition was -5.48%. With `CCOc1ccc(C(C(=O)NC2CCCC2)N(C(=O)c2snc(C(N)=O)c2N)C2CCCC2)cc1` (stereo not given), the inhibition is 12.4%. Turning to `COc1ccc(NC(C(=O)Nc2cccc(C(C)=O)c2)c2ccccc2)cc1` (stereo not given), the inhibition is 27.6% (active).
